From PubChem BioAssay (EPA / NIEHS)
Calls of active or inactive are those of the source. How the source made its calls: active means hit-call score of the fitted dose curve at least 0.9, where 1 is the maximum; inactive means score below 0.9.

Tests used:
[1] = ATG_GLI_CIS: Attagene CIS-FACTORIAL HepG2 Assay for human Zinc Finger Protein GLI1 (AID 2282945); details: HepG2, Attagene cis-factorial reporter mRNA, GLI element; actives raise or lower the signal
Outline: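 HepG2 cells transiently transfected with cis-promoter multiplexed reporter units report endogenous transcription factor activity. After 24 h chemical exposure, reporter mRNA was quantified by RT-PCR, 6-FAM labelling, HpaI digestion and capillary electrophoresis, with bidirectional fitting against DMSO.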

[2] = target: Bile acid receptor (Homo sapiens) (UniProt Q96RI1); experiment: ATG_IR1_CIS: Attagene CIS-FACTORIAL HepG2 Assay for human Nuclear Receptor Subfamily 1 Group H Member 4 (NR1H4), IR1 submotif (AID 2282946); details: IR1 reporter transcription, actives raise or lower the signal
Chain of Bile acid receptor (Homo sapiens) (Q96RI1 whole entry, looked up): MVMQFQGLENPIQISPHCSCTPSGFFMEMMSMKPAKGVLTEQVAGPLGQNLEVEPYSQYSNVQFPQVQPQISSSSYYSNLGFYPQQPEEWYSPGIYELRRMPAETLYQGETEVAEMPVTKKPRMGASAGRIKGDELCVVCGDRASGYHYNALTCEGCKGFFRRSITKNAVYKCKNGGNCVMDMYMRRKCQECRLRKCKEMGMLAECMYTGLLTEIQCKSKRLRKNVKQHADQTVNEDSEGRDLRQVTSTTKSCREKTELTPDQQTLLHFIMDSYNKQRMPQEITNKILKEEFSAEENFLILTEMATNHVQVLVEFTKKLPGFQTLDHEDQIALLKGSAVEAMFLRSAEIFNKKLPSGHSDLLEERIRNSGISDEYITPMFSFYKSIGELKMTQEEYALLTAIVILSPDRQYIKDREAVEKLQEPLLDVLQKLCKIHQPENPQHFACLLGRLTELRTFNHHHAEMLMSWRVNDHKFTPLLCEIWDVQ
Outline: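 Transient MRTU transfection, HepG2; 24 h dosing; RNA → RT-PCR → 6-FAM primer extension → HpaI digest → capillary electrophoresis fluorescence. Gain/loss of signal fitted relative to DMSO.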

[3] = ATG_GRE_CIS: Attagene CIS-FACTORIAL HepG2 Assay for human Glucocorticoid Response Elements (GRE) (AID 2282947); details: HepG2 GRE cis-reporter, Attagene multiplex mRNA; actives raise or lower the signal
Outline: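 Following 24 h chemical exposure of transiently transfected HepG2 cells, total RNA was reverse-transcribed and reporter cDNA amplified, fluorescently labelled and sized by capillary electrophoresis. Signal gain or loss was fitted relative to DMSO vehicle.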

[4] = ATG_ISRE_CIS: Attagene CIS-FACTORIAL HepG2 Assay for human Interferon Regulatory Factor 1 (IRF1) binding to an Interferon-Stimulated Response Element (ISRE) (AID 2282948); details: HepG2 ISRE cis-reporter (Attagene), mRNA transcription readout; actives raise or lower the signal
Outline: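 Cell-based cis-reporter assay; HepG2; 24 h exposure; reporter mRNA by RT-PCR plus capillary electrophoresis fluorescence; activity in either direction scored relative to DMSO.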

[5] = ATG_M_32_CIS: Attagene CIS-FACTORIAL HepG2 Assay for M32 Transcription Factor (Internal Marker) (AID 2282949); details: HepG2 Attagene cis-factorial M32 reporter, mRNA; actives raise or lower the signal;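 further: background control marker of the multiplexed CIS panel rather than a real target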
Outline: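 HepG2 cells transiently transfected with multiplexed cis-regulated reporter units, dosed 24 h. Reporter mRNA quantified by RT-PCR, 6-FAM labelling, HpaI digestion and capillary electrophoresis; bidirectional fit vs DMSO.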

[6] = ATG_M_06_CIS: Attagene CIS-FACTORIAL HepG2 Assay for M06 Transcription Factor (Internal Marker) (AID 2282950); details: HepG2 Attagene CIS-FACTORIAL M06 internal marker reporter; actives raise or lower the signal
Outline: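 Fluorescence-labelled RT-PCR products from cis-promoter reporter units, cut with HpaI and resolved by capillary electrophoresis, give the signal. Cells are human HepG2, dosed for 24 h. Serves as background control, fitted relative to DMSO.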

[7] = target: Hypoxia-inducible factor 1-alpha (Homo sapiens) (UniProt Q16665); experiment: ATG_HIF1a_CIS: Attagene CIS-FACTORIAL HepG2 Assay for human Hypoxia Inducible Factor 1 (HIF1A) (AID 2282951); details: HepG2 Attagene cis-factorial HIF1a reporter transcription; actives raise or lower the signal
Chain of Hypoxia-inducible factor 1-alpha (Homo sapiens) (Q16665 whole entry, looked up): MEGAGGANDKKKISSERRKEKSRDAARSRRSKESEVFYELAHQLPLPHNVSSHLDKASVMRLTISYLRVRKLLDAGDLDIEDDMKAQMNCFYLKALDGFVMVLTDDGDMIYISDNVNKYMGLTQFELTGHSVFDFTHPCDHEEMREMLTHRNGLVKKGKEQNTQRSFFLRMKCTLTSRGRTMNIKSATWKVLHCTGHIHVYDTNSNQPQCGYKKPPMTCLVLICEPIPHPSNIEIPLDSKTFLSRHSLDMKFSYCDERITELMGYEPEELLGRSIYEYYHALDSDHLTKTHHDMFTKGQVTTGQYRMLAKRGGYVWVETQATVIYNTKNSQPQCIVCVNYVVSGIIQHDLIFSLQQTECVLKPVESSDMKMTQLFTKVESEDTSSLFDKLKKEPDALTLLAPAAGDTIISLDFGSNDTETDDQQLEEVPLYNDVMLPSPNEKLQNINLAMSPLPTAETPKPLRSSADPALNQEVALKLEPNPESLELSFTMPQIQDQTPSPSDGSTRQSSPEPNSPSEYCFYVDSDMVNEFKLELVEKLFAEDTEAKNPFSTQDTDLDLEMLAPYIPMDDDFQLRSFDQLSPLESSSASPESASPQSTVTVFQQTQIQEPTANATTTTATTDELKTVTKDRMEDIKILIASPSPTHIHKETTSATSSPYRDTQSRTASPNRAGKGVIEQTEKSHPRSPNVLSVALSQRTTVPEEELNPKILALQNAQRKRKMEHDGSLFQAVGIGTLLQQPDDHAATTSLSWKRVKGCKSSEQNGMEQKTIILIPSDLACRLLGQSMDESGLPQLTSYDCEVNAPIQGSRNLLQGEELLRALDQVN
Outline: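 RT-PCR/capillary electrophoresis fluorescence readout of reporter transcripts from endogenous-TF-driven cis elements in transfected HepG2 cells, 24 h exposure; activity fitted in both directions against DMSO controls.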

[8] = target: Hepatocyte nuclear factor 6 (Homo sapiens) (UniProt Q9UBC0); experiment: ATG_HNF6_CIS: Attagene CIS-FACTORIAL HepG2 Assay for human Hepatocyte Nuclear Factor 6 (HNF6) (AID 2282952); details: HepG2 Attagene cis-factorial HNF6 reporter transcription; actives raise or lower the signal
Chain of Hepatocyte nuclear factor 6 (Homo sapiens) (Q9UBC0 whole entry, looked up): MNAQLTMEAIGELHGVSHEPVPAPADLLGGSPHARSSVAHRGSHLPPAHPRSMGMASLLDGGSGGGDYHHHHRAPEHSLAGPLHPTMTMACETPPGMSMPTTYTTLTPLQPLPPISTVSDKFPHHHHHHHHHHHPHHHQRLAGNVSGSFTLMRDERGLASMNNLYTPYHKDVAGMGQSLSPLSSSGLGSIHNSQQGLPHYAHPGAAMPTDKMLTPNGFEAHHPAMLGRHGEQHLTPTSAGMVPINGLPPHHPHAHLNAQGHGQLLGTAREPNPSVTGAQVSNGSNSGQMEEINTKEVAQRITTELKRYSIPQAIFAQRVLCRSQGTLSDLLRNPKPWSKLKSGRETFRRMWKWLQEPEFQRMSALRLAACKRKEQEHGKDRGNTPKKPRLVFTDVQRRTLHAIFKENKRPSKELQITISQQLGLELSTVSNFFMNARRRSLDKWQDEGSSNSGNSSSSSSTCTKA
Outline: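 Multiplexed mRNA reporter assay in transfected HepG2; 24 h dosing; RT-PCR plus capillary electrophoresis fluorescence; DMSO-referenced bidirectional curve fitting.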

[9] = target: Heat shock factor protein 1 (Homo sapiens) (UniProt Q00613); experiment: ATG_HSE_CIS: Attagene CIS-FACTORIAL HepG2 Assay for human Heat Shock Transcription Factor 1 (HSE) (AID 2282953); details: HepG2 HSE cis-reporter, Attagene RNA transcription; actives raise or lower the signal
Chain of Heat shock factor protein 1 (Homo sapiens) (Q00613 whole entry, looked up): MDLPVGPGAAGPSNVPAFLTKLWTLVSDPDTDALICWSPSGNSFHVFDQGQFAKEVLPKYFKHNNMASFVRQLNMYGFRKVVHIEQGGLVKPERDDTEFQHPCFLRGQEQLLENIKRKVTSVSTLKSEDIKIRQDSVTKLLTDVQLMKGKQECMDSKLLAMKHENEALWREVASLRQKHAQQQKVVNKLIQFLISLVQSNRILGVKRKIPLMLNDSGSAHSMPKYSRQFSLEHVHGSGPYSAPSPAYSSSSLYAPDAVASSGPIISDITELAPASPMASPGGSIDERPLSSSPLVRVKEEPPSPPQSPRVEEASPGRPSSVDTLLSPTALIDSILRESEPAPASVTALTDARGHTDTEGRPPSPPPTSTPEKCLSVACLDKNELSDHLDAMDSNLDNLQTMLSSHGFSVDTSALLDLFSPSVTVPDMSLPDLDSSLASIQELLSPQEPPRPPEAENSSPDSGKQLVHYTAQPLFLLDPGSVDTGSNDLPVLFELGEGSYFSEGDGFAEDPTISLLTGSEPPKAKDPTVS
Outline: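 After a 24 h incubation with test chemical, transfected HepG2 cells were harvested for RNA; reporter transcripts were measured by RT-PCR and capillary electrophoresis. Values reflect gain or loss of signal relative to DMSO.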

[10] = ATG_MRE_CIS: Attagene CIS-FACTORIAL HepG2 Assay for human Metal Responsive Element (MRE) (AID 2282954); details: HepG2 MRE cis-reporter transcription, Attagene multiplex; actives raise or lower the signal
Outline: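 Step one: transfect HepG2 with cis-regulated reporter units. Step two: dose 24 h. Step three: isolate RNA, RT-PCR, 6-FAM label, HpaI digest, capillary electrophoresis. Fit bidirectionally to DMSO.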

[11] = target: Paired box protein Pax-6 (Homo sapiens) (UniProt P26367); experiment: ATG_Pax6_CIS: Attagene CIS-FACTORIAL HepG2 Assay for human Paired Box 6 (PAX6) (AID 2282956); details: HepG2 CIS-FACTORIAL PAX6 reporter transcription, RNA readout; actives raise or lower the signal
Chain of Paired box protein Pax-6 (Homo sapiens) (P26367 whole entry, looked up): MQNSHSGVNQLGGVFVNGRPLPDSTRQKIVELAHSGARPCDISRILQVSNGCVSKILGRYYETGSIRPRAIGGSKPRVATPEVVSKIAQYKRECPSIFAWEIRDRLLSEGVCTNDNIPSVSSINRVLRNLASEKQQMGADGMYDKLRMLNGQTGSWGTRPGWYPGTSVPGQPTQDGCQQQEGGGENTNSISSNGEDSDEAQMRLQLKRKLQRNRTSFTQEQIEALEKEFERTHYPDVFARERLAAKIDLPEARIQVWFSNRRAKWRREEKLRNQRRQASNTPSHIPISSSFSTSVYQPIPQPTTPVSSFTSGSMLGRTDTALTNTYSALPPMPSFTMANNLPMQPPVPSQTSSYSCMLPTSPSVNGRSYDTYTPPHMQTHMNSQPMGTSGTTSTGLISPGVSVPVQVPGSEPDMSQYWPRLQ
Outline: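 Multiplexed cis-reporter HepG2 system; 24 h treatment; reporter mRNA read by RT-PCR/CE fluorescence; bidirectional fit vs DMSO.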

[12] = ATG_PPRE_CIS: Attagene CIS-FACTORIAL HepG2 Assay for human Peroxisome Proliferator-activated Response Element (PPRE) (AID 2282958); details: HepG2 PPRE cis-element reporter, Attagene transcription factor profiling; actives raise or lower the signal
Outline: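 Read-out: fluorescent reporter mRNA fragments resolved by capillary electrophoresis after RT-PCR. HepG2 cells carried transiently transfected PPRE-driven cis reporter constructs and were dosed for 24 h; gain or loss of signal fitted relative to DMSO.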

[13] = ATG_RORE_CIS: Attagene CIS-FACTORIAL HepG2 Assay for human RAR-related Orphan Receptor Element (RORE) (AID 2282959); details: HepG2 Attagene cis-factorial RORE reporter, mRNA; actives raise or lower the signal
Outline: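 Readout: fluorescent reporter mRNA by RT-PCR plus capillary electrophoresis, 24 h after dosing transfected HepG2 cells. Endogenous transcription factor activity on a cis promoter element is measured. Gain or loss of signal fitted against DMSO.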

[14] = ATG_Sox_CIS: Attagene CIS-FACTORIAL HepG2 Assay for human SRY-box transcription factor (SOX) (AID 2282960); details: HepG2 Attagene cis-factorial SOX reporter, mRNA; actives raise or lower the signal
Outline: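 Read-out: fluorescent RT-PCR products of SOX1-linked reporter transcripts resolved by capillary electrophoresis, fitted bidirectionally against DMSO. Transiently transfected HepG2 cells, 24 h after chemical exposure, endogenous transcription factor activity.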

[15] = target: Transcription factor Sp1 (Homo sapiens) (UniProt P08047); experiment: ATG_Sp1_CIS: Attagene CIS-FACTORIAL HepG2 Assay for human Specificity Protein 1 (Sp1) (AID 2282961); details: HepG2 Sp1 cis-reporter transcription, actives raise or lower the signal
Chain of Transcription factor Sp1 (Homo sapiens) (P08047 whole entry, looked up): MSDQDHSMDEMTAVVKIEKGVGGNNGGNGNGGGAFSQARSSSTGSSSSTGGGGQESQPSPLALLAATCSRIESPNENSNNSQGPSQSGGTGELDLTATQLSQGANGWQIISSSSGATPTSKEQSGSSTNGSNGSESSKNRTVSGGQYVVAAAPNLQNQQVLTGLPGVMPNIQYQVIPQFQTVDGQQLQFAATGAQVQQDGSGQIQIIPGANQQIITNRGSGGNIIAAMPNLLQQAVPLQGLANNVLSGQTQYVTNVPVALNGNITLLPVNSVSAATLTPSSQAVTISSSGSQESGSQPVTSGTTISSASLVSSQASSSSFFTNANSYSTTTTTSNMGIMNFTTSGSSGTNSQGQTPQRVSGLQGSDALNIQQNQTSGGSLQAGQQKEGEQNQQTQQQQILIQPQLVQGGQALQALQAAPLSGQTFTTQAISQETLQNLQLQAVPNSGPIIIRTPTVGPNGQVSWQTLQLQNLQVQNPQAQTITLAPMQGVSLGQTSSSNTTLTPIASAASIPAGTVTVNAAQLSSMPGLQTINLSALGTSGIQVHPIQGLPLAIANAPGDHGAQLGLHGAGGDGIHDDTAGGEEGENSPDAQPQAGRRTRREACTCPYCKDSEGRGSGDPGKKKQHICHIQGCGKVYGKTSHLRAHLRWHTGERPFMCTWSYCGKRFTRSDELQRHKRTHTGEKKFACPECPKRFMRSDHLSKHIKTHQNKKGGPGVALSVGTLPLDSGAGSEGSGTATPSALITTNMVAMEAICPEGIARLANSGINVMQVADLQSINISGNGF
Outline: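 Read-out: fluorescence of 6-FAM-labeled, HpaI-digested RT-PCR products separated by capillary electrophoresis. HepG2 cells carried transfected cis-element reporter units and were exposed to chemicals for 24 h; gain or loss of signal fitted relative to DMSO.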

[16] = ATG_SREBP_CIS: Attagene CIS-FACTORIAL HepG2 Assay for human Sterol Regulatory Element Binding (SREBP) (AID 2282962); details: HepG2 Attagene cis-factorial SREBP reporter, mRNA; actives raise or lower the signal
Outline: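 mRNA induction of transfected cis-promoter reporters in HepG2 cells, 24 h post-dose. Detection: RT-PCR with 6-FAM-labelled products, HpaI digest, capillary electrophoresis. DMSO served as negative control and baseline.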

[17] = target: Signal transducer and activator of transcription 3 (Homo sapiens) (UniProt P40763); experiment: ATG_STAT3_CIS: Attagene CIS-FACTORIAL HepG2 Assay for human Signal Transducer and Activator of Transcription 3 (STAT3) (AID 2282963); details: HepG2, Attagene cis-factorial STAT3 reporter transcription; actives raise or lower the signal
Chain of Signal transducer and activator of transcription 3 (Homo sapiens) (P40763 whole entry, looked up): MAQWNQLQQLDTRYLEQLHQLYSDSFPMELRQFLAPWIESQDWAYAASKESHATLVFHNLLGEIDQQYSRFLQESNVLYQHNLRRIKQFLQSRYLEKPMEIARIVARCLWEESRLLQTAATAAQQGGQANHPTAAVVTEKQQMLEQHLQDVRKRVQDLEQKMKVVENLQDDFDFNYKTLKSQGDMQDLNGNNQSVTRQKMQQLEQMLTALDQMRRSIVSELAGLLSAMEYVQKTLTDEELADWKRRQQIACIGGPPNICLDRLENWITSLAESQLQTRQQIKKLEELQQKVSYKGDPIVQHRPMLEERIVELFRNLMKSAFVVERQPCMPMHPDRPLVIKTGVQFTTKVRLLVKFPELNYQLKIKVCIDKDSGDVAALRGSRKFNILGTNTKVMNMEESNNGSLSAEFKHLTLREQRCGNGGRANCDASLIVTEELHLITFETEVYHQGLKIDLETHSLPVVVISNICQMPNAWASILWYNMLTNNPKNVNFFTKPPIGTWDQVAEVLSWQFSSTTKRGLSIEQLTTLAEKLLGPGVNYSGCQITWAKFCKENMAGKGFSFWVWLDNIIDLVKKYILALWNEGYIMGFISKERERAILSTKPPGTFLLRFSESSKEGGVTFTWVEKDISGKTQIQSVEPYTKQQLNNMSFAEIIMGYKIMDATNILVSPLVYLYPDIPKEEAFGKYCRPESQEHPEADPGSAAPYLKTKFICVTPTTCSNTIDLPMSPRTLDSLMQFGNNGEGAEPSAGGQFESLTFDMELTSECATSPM
Outline: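 Transcript-level reporter assay. HepG2 transient MRTU transfection, 24 h exposure, fluorescence detection after RT-PCR and CE; DMSO baseline.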

[18] = ATG_TA_CIS: Attagene CIS-FACTORIAL HepG2 Assay for human TA Basal Promoter (AID 2282964); details: HepG2 Attagene CIS-factorial TA basal promoter reporter; actives raise or lower the signal
Outline: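 Multiplexed mRNA reporter assay, HepG2, 24 h. Reporter cDNA amplified, 6-FAM primer-extended, HpaI-cut, CE-sized; DMSO = negative control and baseline.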

[19] = ATG_PBREM_CIS: Attagene CIS-FACTORIAL HepG2 Assay for human Phenobarbital-responsive Enhancer Module (PBREM) (AID 2282955); details: HepG2 PBREM cis-reporter, Attagene multiplexed transcription; actives raise or lower the signal
Outline: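 Reporter mRNA read by RT-PCR, 6-FAM primer extension, HpaI digestion and capillary electrophoresis. Transfected HepG2 cells, 24 h compound exposure. Gain or loss of signal fitted bidirectionally relative to DMSO baseline.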

[20] = ATG_PXRE_CIS: Attagene CIS-FACTORIAL HepG2 Assay for human Pregnane X Receptor Element (PXRE) (AID 2282957); details: HepG2 Attagene CIS-FACTORIAL PXRE reporter, mRNA; actives raise or lower the signal
Outline: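 Cells: HepG2, transiently transfected reporter units under cis promoter control. Exposure: 24 h. Detection: reporter mRNA via RT-PCR/CE fluorescence; bidirectional fitting, DMSO-referenced.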

Measured: AC50

Cc1cccc(N(C)C)c1
not listed: [19] | [20]
inactive: all other assays above

O=C(O)C(F)(F)C(F)(F)C(F)F
not listed: [5]
inactive: all other assays above

O[Si](c1ccccc1)(c1ccccc1)c1ccccc1
active: [1] 134 µM | [2] 10.2 µM | [10] 33.3 µM | [16] 69.1 µM
not listed: [5] | [20]
inactive: all other assays above

CCCCCCS
active: [4] 133 µM
not listed: [5] | [20]
inactive: all other assays above

CCCCC(CC)COP(=O)(O)OCC(CC)CCCC (configuration not stated)
active: [12] 5.45 µM
not listed: [19] | [20]
inactive: all other assays above

OCC(F)(F)C(F)(F)C(F)(F)C(F)(F)C(F)(F)C(F)(F)F
active: [19] 282 µM | [16] 234 µM
not listed: [5] | [20]
inactive: all other assays above

O=C(O)C(F)(F)C(F)(F)OC(F)(F)F
not listed: [19] | [20]
inactive: all other assays above
